AMA1-RON2 inh: disrupts binding of P. falciparum AMA1 to RON2 | AID 720542 | AlphaScreen AMA1-biotinylated RON2 peptide binding | 360,000 tested, 0.2% active | Potency, µM (titrated, usually from 58.2 µM), for the others: top-dose activity change, negative = inhibition, most hits filed as inhibitors;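 further: potency means the concentration at half of the fitted maximal effect; 0% = vehicle wells and -100% = peptide control; nearly all actives have a fitted effect of over 45% in size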
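AMA1 (3D7) with his tag at 25 nM final met compounds first, then biotinylated RON2 peptide at 25 nM; detection used donor plus acceptor beads, 10 µg/mL apiece, read by AlphaScreen after 30 min at room temperature.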
Pf growth 96h: P. falciparum growth inhibition at 96 hour, primary screen for plastid delayed-death inhibitors. Potency, µM (titrated, usually from 28.7 µM), inactives show top-dose activity change, negative = inhibition, actives largely listed as inhibitors. 320,000 tested, 6.9% active. P. falciparum luciferase reporter growth, 96 h; further: potency means the concentration at half of the fitted maximal effect; on the % scale 0 is the no-effect control and ±100 the full control effect
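P. falciparum expressing integrated firefly luciferase, in erythrocytes at 2% hematocrit, 0.05% parasitemia, incubated with compounds 96 h at 37 C, 5% CO2. Growth inhibition read as loss of luminescence; two-generation exposure targets delayed-death apicoplast inhibitors.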
Shiga inhibitor: inhibitors of Shiga toxin in Vero cells; Vero cells, Shiga toxin protein synthesis inhibition reporter; inhibition, % at 38.7 µM; 290,000 tested, 9.2% active; in the data active means inhibition mostly above about 28%, no sharp cut-off; inactive means mostly below about 43%; further: 0% is about no effect
Pf growth 48h: P. falciparum growth inhibition at 48 hours (one generation); P. falciparum luciferase growth in erythrocytes, 48 h; Potency, µM (titrated, usually from 28.7 µM), for inactives: at the top dose activity change, negative = inhibition, hits mostly inhibitors; 310,000 tested, 5.9% active; AID 504832; further: potency means the concentration at half of the fitted maximal effect; on the % scale 0 is the no-effect control and ±100 the full control effect
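A one-generation exposure of luciferase-tagged malaria parasites in RPMI 1640/Albumax erythrocyte culture, 37 C and 5% CO2. Inhibition is inferred from decreased luminescence after adding detection reagent.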
HCV inhibitor: HCV inhibition; Huh7.5.1 HCVcc-Cre infection, luciferase reporter, 44 h; Potency, µM (top dose mostly 41.8 µM), for the others: at the highest dose activity change, negative = inhibition, actives largely listed as inhibitors; 340,000 tested, 3.4% active; AID 651820; further: potency means the concentration at half of the fitted maximal effect; on the % scale 0 is the no-effect control and ±100 the full control effect
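Infectious HCVcc-Cre (~0.5 moi) was added to cells just after compound, with cells seeded 4 h earlier at 1,000 per well. Luciferase activity after 44 h culture reported infection; substrate was incubated 15 min at room temperature before reading.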
CHX counter: counter-screen for Shiga toxin inhibitors: cycloheximide protein synthesis inhibition | max response, % | cell reporter, cycloheximide protein synthesis inhibition counterscreen | AID 2314 | 300,000 tested, 12% active; in the data active means max response mostly above about 13%, no sharp cut-off; inactive means mostly below about 14%; further: read at 38.3 µM for the half of the compounds with a filed dose; 0% is about no effect
Active calls of the source: *; ? = inconclusive; . = no result shown; [ ] = dose if it differs, or a comment. Hits are enriched below; roughly 21% of the tested compounds scored in any of these assays. Unless noted, the call rests on the fitted dose curve; in most records, active means well fitted curve in the direction sought with a large enough effect; inconclusive means small, poorly fitted or top-dose-only effect, or another doubt; inactive means no such curve, though single readings can be large; an effect the other way counts as inactive or inconclusive.

SMILES | AMA1-RON2 inh | Pf growth 96h | Shiga inhibitor | Pf growth 48h | HCV inhibitor | CHX counter
Cc1ccccc1C(=O)NC(=S)Nc1ccc(N2CCOCC2)cc1 | 2% | -4% | 6 | 15% | -1% | 11*
N/C(=N\NC(=O)Nc1ccc(Cl)cc1)c1ccccn1 | -22% | 203% | 88* | 140% | 3% | 39*
COCCCN1Cc2cccc(C(=O)O)c2C1=O | 0% | 8.3µM* | 17 | . | 6% | 3
O=C(Nc1ccc2c(c1)OCCO2)c1cncc(Br)c1 | -1% | 57% | 58 | -15% | -7% | 23*
CCCCCCCCN1C(=O)[C@H](CC(=O)N2CCN(C(=O)c3ccco3)CC2)C[C@@]2(C(=O)OC)CC(C)(C)CC=C12 | 0% | . | . | . | . | .
COc1ccc(/C=N/NC(=O)c2ccc(N)cc2)cc1Cn1cc([N+](=O)[O-])cn1 | -7% | 12µM* | -7 | 7% | ? | 9
COc1ccccc1OCC(=O)NNC(=O)CCCC(=O)NNC(=O)COc1ccccc1OC | 98% | 90% | . | ? | 12% | -2
COc1ccc(-c2sc3cc(OC)c(OC)cc3c2-c2ccc(O)cc2)cc1 | ? | . | . | . | 28µM* | .
CC1(C(=O)NS(=O)(=O)c2ccc(Br)cc2)CCN1C(=O)C1(c2ccccc2)CC1 (stereo unspecified) | 13% | . | . | . | . | .
COc1ccccc1-c1c(C)nn2c(C)cc(C)nc12 | 1% | 13µM* | -3 | -8% | -6% | -2
Cc1ccc(OC[C@H](O)[C@H](C)NC(C)C)c2c1CCC2 | -3% | ? | . | 9.3µM* | -28% | .
COc1cccc(NCc2ccc([N+](=O)[O-])s2)c1 | -12% | 0.33µM* | 21 | -27% | 0% | -1
C[C@@H]1O[C@@H](O[C@H]2C[C@@H](O)[C@]3(CO)[C@@H]4C(CC[C@]3(O)C2)[C@@]2(O)CC[C@H](C3COC(=O)C3)[C@@]2(C)C[C@H]4O)[C@H](O)[C@H](O)[C@H]1O (stereo partly specified) | 11% | -17% | . | -22% | ? | .
N/C(=N\OC(=O)c1ccccc1)c1ccccn1 | -8% | ? | -20 | -35% | 14% | -8
CCN(CC)CCn1c(SCC(=O)Nc2ccc(F)cc2)nc2c(sc3ccccc32)c1=O | . | ? | 5 | 9.3µM* | . | 0
COc1ccc(N(CC(=O)NC2CCCC2)C(=O)c2ccc(C)s2)cc1OC | 2% | 16% | 2 | -11% | -22% | -3
CCc1ccc2oc(C(=O)NCC(c3ccc(OC)cc3)N3CCCCC3)c(C)c2c1 (stereo unspecified) | -12% | 44% | 11 | ? | ? | 8
COc1ccccc1-c1cnc(C(O)c2ccc(Cl)cc2C)[nH]1 (stereo unspecified) | -4% | . | . | . | . | .
O=C(CN1C(=O)NC2(CCCCC2)C1=O)Nc1ccc(F)cc1 | 38% | 61% | 15 | 21% | 14% | -2
CCOC(=O)C1CCN(C(=O)c2c(C)oc3c2C(=O)c2ccccc2C3=O)CC1 | -2% | 0.29µM* | 15 | 0.41µM* | -13% | 4
COc1ccc(N(CC(=O)N/N=C(\C)CCc2ccccc2)S(=O)(=O)c2ccc(C)cc2)cc1 | 9% | -12% | -10 | -18% | 10% | -1
CCOc1cc(C=O)ccc1OCc1cc(=O)n2cc(C)ccc2n1 | 1% | 4% | -13 | 7% | 7% | -4
CCN1C(=O)/C(=C2/C=CC=CN2C)OC1=S | -5% | -21% | 5 | 4% | 6% | 2
Cn1cccc1CC(=O)N/N=C/C(Cl)=C/c1ccccc1 | 21% | ? | 28 | 19% | 6% | 18
O=C(COc1ccc(C(=O)c2ccccc2)cc1)NC1CCCCCC1 | -2% | ? | -6 | ? | 11µM* | -2
SMILES | AMA1-RON2 inh | Pf growth 96h | Shiga inhibitor | Pf growth 48h | HCV inhibitor | CHX counter
CCc1ccccc1N(C(=O)CCC(=O)Nc1cc(C)on1)C(C(=O)NC1CCCC1)c1ccco1 (stereo unspecified) | 12% | 27% | -23 | 9.3µM* | ? | 1
COc1ccc(-n2nnnc2/C=C/Nc2cc(C(F)(F)F)ccc2OC)cc1 | 5% | ? | -4 | ? | ? | 1
COc1ccc(Cn2nnnc2C(c2cc3ccc(OC)cc3[nH]c2=O)N2CCCCCC2)cc1 (stereo unspecified) | 7% | 8% | 12 | 9.3µM* | -5% | 11
COc1cccc(-c2nn(-c3ccc(C)cc3)cc2C(=O)N2CCc3cc(OC)c(OC)cc3C2)c1 | -25% | ? | . | 9.3µM* | ? | .
CN(C(=S)Nc1ccc(SC(F)F)cc1)C(c1ccccc1)c1ccccc1 | 21% | ? | -6 | 9.3µM* | ? | 3
COC(=O)[C@@H](NC(=O)O[C@H]1C(=O)c2ccc(OC)cc2O[C@@H]1c1ccc2c(c1)OCO2)C(C)C | . | 29% | 0 | 34% | 8%[8.37 µM] | 23*
Brc1ccc(-[n+]2c(-c3ccccc3)cc(-c3ccccc3)cc2-c2ccccc2)cc1 | -4% | 0.83µM* | . | 1.9µM* | ? | .
O=C(CN1C(=O)NC2(CCCC2)C1=O)N1CCN(S(=O)(=O)c2cccc(C(F)(F)F)c2)CC1 | -7% | -19% | . | -17% | 2% | .
CCN(CC)S(=O)(=O)c1cccc(NN=c2c(=O)c3ccccc3c2=O)c1 | 13% | -4% | 2 | 7% | 23% | 1
COc1ccc(/C=N/N2CCOCC2)cc1Cn1cc([N+](=O)[O-])cn1 | -4% | 25% | 30 | 16% | 8% | 15*
Cc1ccc(Cn2nnnc2CN2CCC(NC(=O)c3ccc(Br)cc3)CC2)cc1 | -7% | ? | 4 | 3.7µM* | -10% | -3
Cc1cc(C)nc(N/N=C/c2ccc(Cl)cc2)n1 | 63% | -9% | 32 | -6% | 5% | 13*
O=[N+]([O-])c1ccc(S(=O)(=O)Nc2ccccn2)cc1 | 1% | ? | . | 4% | 15% | 0
O=C(OCC(=O)c1c[nH]c2ccccc12)c1ccco1 | -1% | 5.2µM* | 88* | 19% | 4% | 68*
Cc1c(C(=O)NC2CCCCC2)oc2ccc(F)cc12 | 2% | 84% | 114* | 50% | -23% | 51*
c1ccc(CSc2ncnc3sccc23)cc1 | 24% | -24% | 52* | 9% | -20% | 14
CCN(CC)CC#CCOC(=O)[C@@](O)(c1ccccc1)C1CCCCC1 | . | 12µM* | . | ? | . | .
Cc1ccc(C(=O)N2CCN(c3ccccc3Cl)CC2)cc1[N+](=O)[O-] | -17% | 21% | 7 | ? | ? | -2
CCc1nccn1-c1cc(C(C)(C)C)nc2c(-c3ccc(Cl)cc3)cnn12 | 7% | 13µM* | 22 | 50% | 11% | 19
Cc1ccc(Oc2nc(-c3ccccc3)ncc2S(=O)(=O)c2ccc(C)cc2)cc1 | 32% | -2% | -2 | -28% | 5.6µM* | -3
O=[N+]([O-])c1ccc(Sc2nccn2Cc2ccccc2)c([N+](=O)[O-])c1 | -14% | ? | -6 | 0% | ? | -3
O=C(NCc1ccccn1)c1cc(Cl)ccc1OCc1ccccc1 | 55% | 34% | 11 | ? | ? | 4
COc1ccc(C(=O)N/C(=C\c2cn(S(=O)(=O)N(C)C)c3ccccc23)C(=O)N2CCOCC2)cc1 | 1% | 0% | 12 | ? | -8% | -2
O=C(c1ccc2c(c1)OCO2)N(Cc1ccco1)C1(C(=O)NC2CCCCC2)CCCCC1 | -11% | 57% | -7 | . | 10µM* | -4
